In PubChem BioAssay (NCI):
About 83,000 compounds went through this panel and 20% of them were active in at least one assay; those are over-represented in the sample as a whole.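 Compound tested at a single concentration for 48 hours in 96-well plates; a percent growth value below 10 was scored as active.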 Calls of active or inactive are those of the source.

Test system: NCI-H322M lung
Test: NCI-60 one-dose screen, 48 h (100 = growth as untreated, 0 = no growth, -100 = all killed)
Conditions: 10 µM unless noted

| SMILES | growth |
| --- | --- |
| Cc1[nH]ccc2cc3nc4ccccc4c3cc12 | 19.2% (inactive) |
| NS(=O)(=O)c1ccc(-n2ncc3c(N/N=C/c4ccccc4)ncnc32)cc1 | 94.6% (inactive) |
| O=C(C(=O)c1cc(Br)ccc1O)c1cc(Br)ccc1O | 67.6% (inactive) |
| COc1ccc(-c2cnc(SCC(=O)Nc3ccc(-c4nc5ccccc5s4)cc3)n2-c2ccc(OC)cc2)cc1 | 102% (inactive) |
| N#CSCC1CC(O)(c2ccccc2)C(c2ccccc2)C(c2ccc(Cl)cc2)O1 (stereo not given) | 52.3% (inactive) |
| OCc1n(Cc2ccc3ccccc3c2)cc[n+]1Cc1ccc2ccccc2c1 | 78.9% (inactive) |
| c1ccc(-c2nc(Nc3nccnn3)c3ccccc3n2)cc1 | 98.1% (inactive) |
| CCOC(=O)/C=C1/SC(=Nc2ccc(C#N)cc2)N(Cc2ccco2)C1=O | 95.5% (inactive) |
| Cc1cnc2nc(-c3ccc(N(C)C)cc3)cn2c1 | 110% (inactive) |
| COc1ccc2c(c1)c(CC(=O)[Se]C)c(C)n2C(=O)c1ccc(Cl)cc1 | 55.8% (inactive) |
| COc1cc(/C=C/C(=O)C(C(=O)/C=C/c2ccc(OC(=O)CCNc3nnc(C)s3)c(OC)c2)C(=O)CCNc2nnc(C)s2)ccc1OC(=O)CCNc1nnc(C)s1 | 42.1% (inactive) |
| O=C1C2C(C(=O)N1CC[Se][Se]CCN1C(=O)C3C(C1=O)[C@H]1C=C[C@@H]3C1)[C@H]1C=C[C@@H]2C1 (stereo not given in full) | 2.77% (active) |
| COc1ccc(OC)c(CCn2cncc2-c2c[nH]c3cc(Br)ccc23)c1 | 87.1% (inactive) |
| CN(C)c1ncnc2c1ncn2C1CCCCO1 (stereo not given) | 98.9% (inactive) |
| COc1ccc2c(c1)sc1nc(-c3ccc(Br)cc3)cn12 | 99.8% (inactive) |
| O=C(Nc1ccccc1OC(=O)c1ccccc1)c1ccccc1 | 72.3% (inactive) |
| Cc1csc(C#Cc2cncc(O)c2)n1 | 113% (inactive) |
| COc1ccc2nc(NC(=O)CN3CCn4c(nnc4C(F)(F)F)C3)sc2c1 | 98.5% (inactive) |
| CCOC(=O)C(Br)=P(c1ccccc1)(c1ccccc1)c1ccccc1 | 99.4% (inactive) |
| C=CCN(/C=C/CN(CC=C)CC=C)CC=C | 96.7% (inactive) |

| SMILES | growth |
| --- | --- |
| O=C1NC(=S)S/C1=C\c1cc(Br)ccc1O | 92.3% (inactive) |
| COc1ccc(C(=O)/C=C/c2cccc(Nc3ccnc4cc(Cl)ccc34)c2)cc1 | 49.6% (inactive) |
| CCCCCCCCCCOC(C)=O | 107% (inactive) |
| O=C1C(=O)c2c(nc3ccc(Cl)cn23)-c2ccccc21 | -92.1% (active) |
| CC(=O)OCC(=O)[C@@]1(O)CC[C@H]2[C@@H]3CCC4=CC(=O)CC[C@]4(C)[C@@]3(F)[C@@H](O)C[C@@]21C | 129% (inactive) |
| CCc1nn2c(-c3ccc(Cl)cc3C)c(-c3cc(OC)c(OC)c(OC)c3)nc2s1 | 69.7% (inactive) |
| COc1cc(/C=C/C(=O)C(C(=O)/C=C/c2ccc(OC(=O)CCNC34CC5CC(CC(C5)C3)C4)c(OC)c2)C(=O)CCNC23CC4CC(CC(C4)C2)C3)ccc1OC(=O)CCNC12CC3CC(CC(C3)C1)C2 (stereo not given) | 51.6% (inactive) |
| CN(C)c1ccc(-c2nc3ncc(Br)cc3o2)cc1 | 90.2% (inactive) |
| CCCc1n(Cc2ccc3ccccc3c2)cc[n+]1Cc1ccc2ccccc2c1 | 23.2% (inactive) |
| N#Cc1c(-c2ccccc2)cc(-c2ccccc2)n(CCC(=O)O)c1=O | 91.2% (inactive) |
| C=C1CCC2C3(C)COC(c4ccccc4)OC3CCC2(C)C1C/C=C1/C(=O)OCC1OC(C)=O (stereo not given) | 97% (inactive) |
| O=C(CNC(=O)c1cccc2ccccc12)Nc1ccccc1Cc1ccccc1 | 78.4% [5 µM] (inactive) |
| COC(=O)C1=CCC(n2cnc3c(N)ncnc32)O1 (stereo not given) | 94.4% (inactive) |
| O=C(NC1CCCCC1)c1ccc(Nc2ncnc3c2cnn3-c2ccccc2)cc1 | 64% (inactive) |
| COc1ccc(-c2cc(-c3cccnc3)nc3sc(C(=O)Nc4ccccc4)c(N)c23)cc1OC | 79.3% (inactive) |
| Clc1ccc(C2=NN(c3ccc(Cl)cc3)C(c3cccc(Nc4ccnc5cc(Cl)ccc45)c3)C2)cc1 (stereo not given) | 87.7% (inactive) |
| CCCCN=C(N)c1ccc(OCCSCCOc2ccc(C(N)=NCCCC)cc2)cc1 | 69.2% (inactive) |
| C/C(=C\CCc1ccoc1)CC/C=C(\C)CCCC1COC(=O)C1 (stereo not given) | 88.9% (inactive) |
| Oc1c(Cl)cc(Oc2cc(Cl)c(O)c(CN3CCOCC3)c2)cc1CN1CCOCC1 | 96% (inactive) |
| CCOC(=O)CCN(c1c(Cl)ssc1=O)C(C)C | 102% (inactive) |

Test system: HOP-62 NSCLC
Test: as above
Conditions: 10 µM unless noted

| SMILES | growth |
| --- | --- |
| Cc1[nH]ccc2cc3nc4ccccc4c3cc12 | 34.4% (inactive) |
| NS(=O)(=O)c1ccc(-n2ncc3c(N/N=C/c4ccccc4)ncnc32)cc1 | 104% (inactive) |
| O=C(C(=O)c1cc(Br)ccc1O)c1cc(Br)ccc1O | 50.3% (inactive) |
| COc1ccc(-c2cnc(SCC(=O)Nc3ccc(-c4nc5ccccc5s4)cc3)n2-c2ccc(OC)cc2)cc1 | 106% (inactive) |
| N#CSCC1CC(O)(c2ccccc2)C(c2ccccc2)C(c2ccc(Cl)cc2)O1 (stereo not given) | 5.71% (active) |
| OCc1n(Cc2ccc3ccccc3c2)cc[n+]1Cc1ccc2ccccc2c1 | 75% (inactive) |
| c1ccc(-c2nc(Nc3nccnn3)c3ccccc3n2)cc1 | 99.8% (inactive) |
| CCOC(=O)/C=C1/SC(=Nc2ccc(C#N)cc2)N(Cc2ccco2)C1=O | 60.3% (inactive) |
| Cc1cnc2nc(-c3ccc(N(C)C)cc3)cn2c1 | 99.5% (inactive) |
| COc1ccc2c(c1)c(CC(=O)[Se]C)c(C)n2C(=O)c1ccc(Cl)cc1 | -0.299% (active) |
| COc1cc(/C=C/C(=O)C(C(=O)/C=C/c2ccc(OC(=O)CCNc3nnc(C)s3)c(OC)c2)C(=O)CCNc2nnc(C)s2)ccc1OC(=O)CCNc1nnc(C)s1 | 27.6% (inactive) |
| O=C1C2C(C(=O)N1CC[Se][Se]CCN1C(=O)C3C(C1=O)[C@H]1C=C[C@@H]3C1)[C@H]1C=C[C@@H]2C1 (stereo not given in full) | -80.1% (active) |
| COc1ccc(OC)c(CCn2cncc2-c2c[nH]c3cc(Br)ccc23)c1 | 38% (inactive) |
| CN(C)c1ncnc2c1ncn2C1CCCCO1 (stereo not given) | 110% (inactive) |
| COc1ccc2c(c1)sc1nc(-c3ccc(Br)cc3)cn12 | 108% (inactive) |
| O=C(Nc1ccccc1OC(=O)c1ccccc1)c1ccccc1 | 85.2% (inactive) |
| Cc1csc(C#Cc2cncc(O)c2)n1 | 110% (inactive) |
| COc1ccc2nc(NC(=O)CN3CCn4c(nnc4C(F)(F)F)C3)sc2c1 | 88.1% (inactive) |
| CCOC(=O)C(Br)=P(c1ccccc1)(c1ccccc1)c1ccccc1 | 114% (inactive) |
| C=CCN(/C=C/CN(CC=C)CC=C)CC=C | 97.7% (inactive) |

| SMILES | growth |
| --- | --- |
| O=C1NC(=S)S/C1=C\c1cc(Br)ccc1O | 81.6% (inactive) |
| COc1ccc(C(=O)/C=C/c2cccc(Nc3ccnc4cc(Cl)ccc34)c2)cc1 | 18.8% (inactive) |
| CCCCCCCCCCOC(C)=O | 108% (inactive) |
| O=C1C(=O)c2c(nc3ccc(Cl)cn23)-c2ccccc21 | -87.9% (active) |
| CC(=O)OCC(=O)[C@@]1(O)CC[C@H]2[C@@H]3CCC4=CC(=O)CC[C@]4(C)[C@@]3(F)[C@@H](O)C[C@@]21C | 109% (inactive) |
| CCc1nn2c(-c3ccc(Cl)cc3C)c(-c3cc(OC)c(OC)c(OC)c3)nc2s1 | 84.7% (inactive) |
| COc1cc(/C=C/C(=O)C(C(=O)/C=C/c2ccc(OC(=O)CCNC34CC5CC(CC(C5)C3)C4)c(OC)c2)C(=O)CCNC23CC4CC(CC(C4)C2)C3)ccc1OC(=O)CCNC12CC3CC(CC(C3)C1)C2 (stereo not given) | 29.8% (inactive) |
| CN(C)c1ccc(-c2nc3ncc(Br)cc3o2)cc1 | 91.9% (inactive) |
| CCCc1n(Cc2ccc3ccccc3c2)cc[n+]1Cc1ccc2ccccc2c1 | 5.82% (active) |
| N#Cc1c(-c2ccccc2)cc(-c2ccccc2)n(CCC(=O)O)c1=O | 51.9% (inactive) |
| C=C1CCC2C3(C)COC(c4ccccc4)OC3CCC2(C)C1C/C=C1/C(=O)OCC1OC(C)=O (stereo not given) | 96.1% (inactive) |
| O=C(CNC(=O)c1cccc2ccccc12)Nc1ccccc1Cc1ccccc1 | 36.4% [5 µM] (inactive) |
| COC(=O)C1=CCC(n2cnc3c(N)ncnc32)O1 (stereo not given) | 94.3% (inactive) |
| O=C(NC1CCCCC1)c1ccc(Nc2ncnc3c2cnn3-c2ccccc2)cc1 | -66.5% (active) |
| COc1ccc(-c2cc(-c3cccnc3)nc3sc(C(=O)Nc4ccccc4)c(N)c23)cc1OC | 84.3% (inactive) |
| Clc1ccc(C2=NN(c3ccc(Cl)cc3)C(c3cccc(Nc4ccnc5cc(Cl)ccc45)c3)C2)cc1 (stereo not given) | 69.4% (inactive) |
| CCCCN=C(N)c1ccc(OCCSCCOc2ccc(C(N)=NCCCC)cc2)cc1 | 67.7% (inactive) |
| C/C(=C\CCc1ccoc1)CC/C=C(\C)CCCC1COC(=O)C1 (stereo not given) | 96.9% (inactive) |
| Oc1c(Cl)cc(Oc2cc(Cl)c(O)c(CN3CCOCC3)c2)cc1CN1CCOCC1 | 81.2% (inactive) |
| CCOC(=O)CCN(c1c(Cl)ssc1=O)C(C)C | 106% (inactive) |
